Whole data set: some 18,000 sequences, median “log2 normalized intensity” near 0.36, cut for the highest 2% near 7.3. Shown is part of a subset that was picked to be rich in the highest values.

For the experiment, the target named is T1, HNF4alpha8 (COS-7 nuclear extract) (Homo sapiens, UniProt P41235-5 1-452).
T1 sequence: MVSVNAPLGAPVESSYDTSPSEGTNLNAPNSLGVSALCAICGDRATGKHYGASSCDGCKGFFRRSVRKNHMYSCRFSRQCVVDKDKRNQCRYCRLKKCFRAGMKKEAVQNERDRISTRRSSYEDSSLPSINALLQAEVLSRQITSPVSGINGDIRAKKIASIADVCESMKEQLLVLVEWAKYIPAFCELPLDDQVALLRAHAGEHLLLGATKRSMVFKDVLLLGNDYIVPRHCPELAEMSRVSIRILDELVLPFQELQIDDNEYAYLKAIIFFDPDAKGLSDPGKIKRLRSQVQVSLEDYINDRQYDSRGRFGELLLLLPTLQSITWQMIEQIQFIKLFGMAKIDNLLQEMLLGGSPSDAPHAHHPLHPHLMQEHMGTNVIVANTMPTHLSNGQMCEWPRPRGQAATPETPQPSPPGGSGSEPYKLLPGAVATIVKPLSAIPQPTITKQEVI
The experiment can be described thus: protein-binding microarray; COS-7 nuclear extract on double-stranded Agilent 4x180k PBM; binding buffer, salt, pH and temperature not given in the material; high values mean tight binding. Conditions: chain copies: 2; label: 3' end of strand 1 on the slide; dsDNA, one strand shown. In short, it runs like this:
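Nuclear extracts of COS-7 cells transiently transfected with a human HNF4α isoform were applied to a custom Agilent SurePrint G3 4x180k array bearing ~44,000 double-stranded ~60-nt test sequences, each in quadruplicate. The bound protein was imaged on an Agilent G2565CA scanner at 2-µm resolution. Binding signal is the normalized, background-corrected gProcessedSignal from Agilent software.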
As to “TGGCTGGCGGCTAGTGTACAGGTGACCTTTGCCTAGGGAGATTAGAGTATCGGTCGA”, the binding signal was 7.84 log2 normalized intensity. Next, “CCCCCTATCCCAAGACATCAATTAACTTGTGCCTAGGGAGATTAGAGTATCGGTCGA”: 3.09 log2 normalized intensity; “TGGGCCAGGTATTTGGACTTTTTGTAGTTTGCCTAGGGAGATTAGAGTATCGGTCGA”: 3.34 log2 normalized intensity; “TGGACTTTGAACCTCTCTTCTTTTTCGTCTGCCTAGGGAGATTAGAGTATCGGTCGA”: 7.42 log2 normalized intensity. As for “CAGGGGTCATCAGATAGATGGTCAGTGAACGCCTAGGGAGATTAGAGTATCGGTCGA”, the binding signal amounted to 1.88 log2 normalized intensity.

As to “GGACTTTGGTGTCTGACAGATAAGATTTGGGCCTAGGGAGATTAGAGTATCGGTCGA”, the binding signal is 2.62 log2 normalized intensity. The same measure for “TCCTCTCTCCCACAAGGGCAGCCCTGTTTAGCCTAGGGAGATTAGAGTATCGGTCGA”: -0.515 log2 normalized intensity; for “TTTTGCTCTGATCCTAGTCTTTGCCCCACTGCCTAGGGAGATTAGAGTATCGGTCGA”: 3.94 log2 normalized intensity; for “GGAGTGACCCTGGGAGCAAAGGTCAAGAGTGCCTAGGGAGATTAGAGTATCGGTCGA”: 7.55 log2 normalized intensity. Next, “GCTAAGAGACAGCTCCACAGCTGGACTTTGGCCTAGGGAGATTAGAGTATCGGTCGA”: 5.9 log2 normalized intensity. The same measure for “ATGAGATACCCATTCACATGACCTTTGTCCGCCTAGGGAGATTAGAGTATCGGTCGA”: 8.96 log2 normalized intensity. On to “TCTTCAAGGAGGTGAACTTTGAGACTATCCGCCTAGGGAGATTAGAGTATCGGTCGA”, for which the binding signal amounted to 5.2 log2 normalized intensity. As for “GTGGACTTTGTCCTGTGGGCTGTAAAAATCGCCTAGGGAGATTAGAGTATCGGTCGA”, the binding signal worked out at 5.73 log2 normalized intensity. Take “GTTATCTAATGGAGAGGATGGGGACAAAGGGCCTAGGGAGATTAGAGTATCGGTCGA”: the binding signal was found to be 2.55 log2 normalized intensity. Consider “GCTTATCTGGGAGGGGGAGGTTTTGTGTCTGCCTAGGGAGATTAGAGTATCGGTCGA”, for which the binding signal came to 0.884 log2 normalized intensity.

As for “AACCCCTTTTCAATTCCTTATCTCGTTCTGGCCTAGGGAGATTAGAGTATCGGTCGA”, the binding signal stood at 0.721 log2 normalized intensity. The same measure for “TTAGAGAAAGGGTCAAAGGTTAAGCCATTGGCCTAGGGAGATTAGAGTATCGGTCGA”: 6.33 log2 normalized intensity; for “TAGGTATGCCCCATGGTAAGAACTACAGTTGCCTAGGGAGATTAGAGTATCGGTCGA”: 1.21 log2 normalized intensity. Next, “ATCCTGCAGTTCCTGATCTTTGACCTGGAGGCCTAGGGAGATTAGAGTATCGGTCGA”: 6.23 log2 normalized intensity.

In the case of “AGGTGAATGTACAAAGGTCAACGGCACAAGGCCTAGGGAGATTAGAGTATCGGTCGA”, the binding signal amounted to 5.02 log2 normalized intensity. Next, “TCAGGGGTCAATGTGCACATTCGAAGTTTTGCCTAGGGAGATTAGAGTATCGGTCGA”: 4.86 log2 normalized intensity; “CCTGCACACCTGCCTTTGATCAGGGACCTTGCCTAGGGAGATTAGAGTATCGGTCGA”: 1.97 log2 normalized intensity. Next, “AAGTATCTCGGTCAAACCTTTGACCCTTTAGCCTAGGGAGATTAGAGTATCGGTCGA”: 6.9 log2 normalized intensity; “GGTGTAAGCTCTGGAGTCCAAAGGTCAGCAGCCTAGGGAGATTAGAGTATCGGTCGA”: 8.69 log2 normalized intensity. The same measure for “AGAGCAGGAATTCTGATCTTTGACCTCTCCGCCTAGGGAGATTAGAGTATCGGTCGA”: 8.08 log2 normalized intensity; for “AGGACTTTGGACCGTCTTGTGGATCCTTGGGCCTAGGGAGATTAGAGTATCGGTCGA”: 5.27 log2 normalized intensity; for “ATAAGGGGCAGCAAACCTACCTGAACTTTGGCCTAGGGAGATTAGAGTATCGGTCGA”: 3.58 log2 normalized intensity. Regarding “CAACTCCAAAGTCCAAAGTCCAGTCTTATCGCCTAGGGAGATTAGAGTATCGGTCGA”, the binding signal was 8.47 log2 normalized intensity. Next, “TCAGGCACAGCTCGACCTTTGACCTTCGGCGCCTAGGGAGATTAGAGTATCGGTCGA”: 10.9 log2 normalized intensity; “AGAATGACCAGGAGTTTGGGATCAGACACGGCCTAGGGAGATTAGAGTATCGGTCGA”: 0.332 log2 normalized intensity; “CCTCTCAGGAATGTGGATGCTAAAAGTGAAGCCTAGGGAGATTAGAGTATCGGTCGA”: -0.262 log2 normalized intensity. The same measure for “ATGTGACCTTTTGGACCACAGAGTGACCTGGCCTAGGGAGATTAGAGTATCGGTCGA”: 5.66 log2 normalized intensity; for “GTGGGTGCCAAACAAAAAGGGCAAAGGTCAGCCTAGGGAGATTAGAGTATCGGTCGA”: 8.84 log2 normalized intensity. With “ACTCATTTCACATTGGTGCCCTTTGCCTTTGCCTAGGGAGATTAGAGTATCGGTCGA”, the binding signal was 4.99 log2 normalized intensity. As to “CACATACACCTGCGTGTACTAAGGTCTTAAGCCTAGGGAGATTAGAGTATCGGTCGA”, the binding signal came out at 1.24 log2 normalized intensity.

Turning to “AAGATCTGTGAAAGAAAAGTACTTTAGTGTGCCTAGGGAGATTAGAGTATCGGTCGA”, the binding signal amounted to 0.992 log2 normalized intensity. Consider “TCCAGAATTGTGTGGTTATCTGTTGGGGAAGCCTAGGGAGATTAGAGTATCGGTCGA”, for which the binding signal stood at 2.14 log2 normalized intensity. “ATTCCTAAGTTCCAAAGGCCATCCACATTCGCCTAGGGAGATTAGAGTATCGGTCGA”: the binding signal was determined as 2.4 log2 normalized intensity. Next, “TGGACTTTGCACTAAAAGCCATGAGAAGGTGCCTAGGGAGATTAGAGTATCGGTCGA”: 5.41 log2 normalized intensity. Next, “AGCCTCTATGTCAGGCCATTTCACCTTTGCGCCTAGGGAGATTAGAGTATCGGTCGA”: 4.57 log2 normalized intensity; “CGGACTTTGTCCTTTGATTTTTTAAAGTAAGCCTAGGGAGATTAGAGTATCGGTCGA”: 5.37 log2 normalized intensity. The same measure for “TGCACATTCCCTCCAGCAGGGGATGCCCTTGCCTAGGGAGATTAGAGTATCGGTCGA”: 2.84 log2 normalized intensity. On to “GCCTCTCTGTGCTGGAACTTGCTTCCTTATGCCTAGGGAGATTAGAGTATCGGTCGA”, for which the binding signal was 1.37 log2 normalized intensity.
